# Data taken from PubChem BioAssay (NCATS).
# Records with an inconclusive call do not appear. Entries that show only a call come without a potency. Activity calls are given as the source filed them. Calls follow the shape of the dose curve; as a rule, active = well fitted activation curve with a large enough effect; inconclusive = small, poorly fitted or top-dose-only effect, or effect the other way; inactive = flat fitted curve, though single readings scatter.
# Assay: Cellular Toxicity (caspase-3) NIH 3T3 (AID 666)
# Conditions: NIH 3T3 caspase-3 activation, apoptosis/toxicity; series mostly up to 92.2 µM
# Procedure, shortened: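 Activity: caspase-3/7 induction, NIH 3T3 cells, 16 hr treatment at 37°C, luminescent Caspase-Glo detection; AC50 via Hill equation.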
row,SMILES,Potency
1,CC(C#N)CCC#N (centres undefined),inactive
2,Nc1cccc(Cl)c1,inactive
3,ClCc1ccccc1,inactive
4,CCC/C=N/O,inactive
5,O=S(=O)(Cl)c1ccccc1,inactive
6,C=CCOCC1CO1 (centres undefined),inactive
7,c1ccoc1,inactive
8,Clc1ccccc1,inactive
9,ClC(Cl)(Cl)C(Cl)(Cl)Cl,inactive
10,CCOC(=O)C1OC1(C)c1ccccc1 (centres undefined),inactive
11,C/C=C/CC#N,inactive
12,ClC(Cl)C(Cl)Cl,inactive
13,C=CCCl,inactive
14,Oc1c(Cl)cccc1Cl,inactive
15,Brc1cccc(-c2ccccc2)c1,inactive
16,C=CCO,inactive
17,OCCCCO,inactive
18,Nn1cnnc1,inactive

row,SMILES,Potency
1,BrCCc1ccccc1,inactive
2,Cc1ccccc1[N+](=O)[O-],inactive
3,Clc1cc(Cl)c(Cl)c(Cl)c1,inactive
4,Cc1ccc(N)c(C)c1,inactive
5,C1CC2OC2CC1C1CO1 (centres undefined),inactive
6,CN(C)C(=O)Cl,inactive
7,CC(=O)NNc1ccccc1,inactive
8,Cc1ccc(N=C=O)cc1N=C=O,inactive
9,O=C(Cl)OCc1ccccc1,inactive
10,C=CC(=O)OC,inactive
11,OCC(Cl)CCl (centres undefined),inactive
12,CC(C)CON=O,inactive
13,CC[N+](=O)[O-],inactive
14,CC(C)(Cl)[N+](=O)[O-],inactive
15,C[N+](=O)[O-],inactive
16,CC(C)OC(=O)Cc1ccccc1,inactive
17,ClCC(Br)CBr (centres undefined),inactive

# Assay: Cellular Toxicity (caspase-3) Renal Proximal Tubule (AID 667);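 also: cells exposed to compound for 16 hours at 37 °C before detection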
# Conditions: renal proximal tubule cells; series mostly up to 91.7 µM
# Procedure, shortened: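 Caspase-Glo 3/7 read-out, rat primary kidney proximal tubule cells. Compound exposure 16 h, 37 °C; detection after 1 h at RT. Activity scaled to DMSO and 10 uM staurosporine.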
row,SMILES,outcome
1,CC(C#N)CCC#N (centres undefined),inactive
2,Nc1cc(Cl)ccc1Cl,inactive
3,Nc1cccc(Cl)c1,inactive
4,ClCc1ccccc1,inactive
5,CCC/C=N/O,inactive
6,COc1c(C(C)(C)C)cc([N+](=O)[O-])c(C)c1[N+](=O)[O-],inactive
7,O=S(=O)(Cl)c1ccccc1,inactive
8,C=CCOCC1CO1 (centres undefined),inactive
9,c1ccoc1,inactive
10,Clc1ccccc1,inactive
11,ClC(Cl)(Cl)C(Cl)(Cl)Cl,inactive
12,CCOC(=O)C1OC1(C)c1ccccc1 (centres undefined),inactive
13,C/C=C/CC#N,inactive
14,ClC(Cl)C(Cl)Cl,inactive
15,C=CCCl,inactive
16,Oc1c(Cl)cccc1Cl,inactive
17,Brc1cccc(-c2ccccc2)c1,inactive
18,C=CCO,inactive
19,OCCCCO,inactive
20,Nn1cnnc1,inactive

row,SMILES,outcome
1,BrCCc1ccccc1,inactive
2,Cc1ccccc1[N+](=O)[O-],inactive
3,CCCCOC(=O)c1ccccc1N,inactive
4,Clc1cc(Cl)c(Cl)c(Cl)c1,inactive
5,Cc1ccc(N)c(C)c1,inactive
6,C1CC2OC2CC1C1CO1 (centres undefined),inactive
7,CN(C)C(=O)Cl,inactive
8,CC(=O)NNc1ccccc1,inactive
9,Cc1ccc(N=C=O)cc1N=C=O,inactive
10,O=C(Cl)OCc1ccccc1,inactive
11,C=CC(=O)OC,inactive
12,CCN(CC)N=O,inactive
13,OCC(Cl)CCl (centres undefined),inactive
14,CC(C)CON=O,inactive
15,CC[N+](=O)[O-],inactive
16,CC(C)(Cl)[N+](=O)[O-],inactive
17,C[N+](=O)[O-],inactive
18,CC(C)OC(=O)Cc1ccccc1,inactive
19,ClCC(Br)CBr (centres undefined),inactive
